Values joined by “and” are separate entries in the source; they are usually repeats but may differ in a detail not shown here. Equal entries are not always repeated. The panel holds about 83,000 compounds, 20% with a hit somewhere; the sample as a whole holds those more often.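 In brief: 96-well plates, 48 h treatment, single concentration, percent growth endpoint.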 Active and inactive are the calls of the source. The calls were made as follows: active = growth percent below 10; inactive = the rest.

Test systems include NCI-H23 lung; NCI-H226 lung; HOP-62 NSCLC; NCI-H460 lung; HOP-92 NSCLC; NCI-H522 lung; A549/ATCC NSCLC; 786-0 renal; COLO 205 colon; NCI-H322M lung.
What all share (test): NCI-60 one-dose screen, 48 h (100 = growth as untreated, 0 = no growth, -100 = all killed)
What all share (details): 10 µM unless noted

As for `CCN(CC)CCNc1cc(-c2cccc(OC(F)(F)F)c2)nc2ccc(N3CCCC3)cc12`, the growth in the experiment with NCI-H23 lung is 65.9% (inactive) and -7.71% (active) and 34.2% (inactive); in the experiment with NCI-H226 lung, 74.3% (inactive) and 47.8% (inactive) and 63.7% (inactive); in the experiment with HOP-62 NSCLC, 51.6% (inactive) and 3.4% (active) and 34.8% (inactive); in the experiment with NCI-H460 lung, 27.2% (inactive) and 0.777% (active) and 11.8% (inactive); in the experiment with HOP-92 NSCLC, -83.3% (active) and -7.78% (active) and 20.8% (inactive); with NCI-H522 lung, 60.8% (inactive) and -30.5% (active) and 23% (inactive). The growth in the experiment on A549/ATCC NSCLC is 55% (inactive) and 3.66% (active) and 29.9% (inactive); with 786-0 renal, -59.9% (active) and 1.27% (active) and 21.2% (inactive); in the experiment with COLO 205 colon it was 32.5% (inactive) and -76.5% (active) and -46.9% (active).
Turning to `CNC(=O)c1cc(Oc2ccc(NC(=O)Nc3ccc(Cl)c(C(F)(F)F)c3)cc2)ccn1`, the growth was -10.2% (active) and -19.9% (active) with NCI-H23 lung; -17.8% (active) and -23.1% (active) in the experiment with NCI-H226 lung; 5.13% (active) and 22.5% (inactive) in the experiment with HOP-62 NSCLC; 6.19% (active) and 2.65% (active) in the experiment on NCI-H460 lung; -22.9% (active) and -30.7% (active) with HOP-92 NSCLC; -18.5% (active) and -38.9% (active) with NCI-H522 lung. In addition, the growth was 3.89% (active) and -36.4% (active) in the experiment on A549/ATCC NSCLC; 16.2% (inactive) and 15.5% (inactive) with 786-0 renal; -46% (active) and -24.7% (active) in the experiment on COLO 205 colon.
As to `CN(C)c1ccc2nc3ccc(=[N+](C)C)cc-3sc2c1`, the growth with NCI-H23 lung is 12.5% (inactive) and 8.52% (active) and 28% (inactive); with NCI-H226 lung it was 52.2% (inactive) and 66.6% (inactive) and 68.8% (inactive); with HOP-62 NSCLC, 58.7% (inactive) and 24.6% (inactive) and 46.6% (inactive); in the experiment on NCI-H460 lung it was 17.1% (inactive) and 13.5% (inactive) and 32.9% (inactive); with HOP-92 NSCLC, 63.3% (inactive) and 43.9% (inactive) and 76.6% (inactive); in the experiment on NCI-H522 lung, 6.69% (active) and 34.6% (inactive) and 37.6% (inactive). Further, the growth in the experiment with A549/ATCC NSCLC was 3.7% (active) and 3.9% (active) and 14.7% (inactive); in the experiment with 786-0 renal it was 40.9% (inactive) and 45.6% (inactive) and 54.6% (inactive); in the experiment on COLO 205 colon it was 11.2% (inactive) and -3.25% (active) and -16.6% (active).
Consider `O=C1CCN(Cc2ccccc2)C(=S)N1`, for which the growth is 117% (inactive) and 100% (inactive) in the experiment on NCI-H23 lung; 110% (inactive) and 105% (inactive) in the experiment on NCI-H226 lung; 101% (inactive) and 103% (inactive) with HOP-62 NSCLC; 113% (inactive) and 105% (inactive) in the experiment with NCI-H460 lung; 70.4% (inactive) and 92.4% (inactive) in the experiment on HOP-92 NSCLC; 114% (inactive) and 95.1% (inactive) in the experiment on NCI-H522 lung. Besides, the growth with A549/ATCC NSCLC was 107% (inactive) and 105% (inactive); with 786-0 renal, 108% (inactive) and 109% (inactive); in the experiment with COLO 205 colon, 111% (inactive) and 108% (inactive).
On to `Cc1cc(O)c(C(C)C)cc1S(=O)(=O)O` (tested in a mixture with another compound), for which the growth is 87.6% (inactive) and 13% (inactive) and 102% (inactive) with NCI-H23 lung; 89% (inactive) and 43.4% (inactive) and 93.8% (inactive) in the experiment with NCI-H226 lung; 77.5% (inactive) and 33.1% (inactive) and 106% (inactive) with HOP-62 NSCLC; 99.1% (inactive) and 1.34% (active) and 108% (inactive) in the experiment on NCI-H460 lung; 89.5% (inactive) and 6.59% (active) and 77.8% (inactive) with HOP-92 NSCLC; 88.5% (inactive) and -20.5% (active) in the experiment on NCI-H522 lung. In addition, the growth is 90.1% (inactive) and 8.67% (active) and 102% (inactive) with A549/ATCC NSCLC; 87.2% (inactive) and 13% (inactive) and 116% (inactive) with 786-0 renal; 124% (inactive) and -63.7% (active) and 103% (inactive) in the experiment on COLO 205 colon.
For the compound `COc1cc(NS(C)(=O)=O)ccc1Nc1c2ccccc2nc2c(C)cccc12`, the growth in the experiment with NCI-H23 lung was -8.23% (active) and 1.07% (active); in the experiment on NCI-H226 lung, -57.6% (active) and -44.9% (active); in the experiment on HOP-62 NSCLC, -17.9% (active) and -32.5% (active); in the experiment with NCI-H460 lung it was -36.3% (active) and -9.34% (active); in the experiment on HOP-92 NSCLC, -17.9% (active); in the experiment with NCI-H522 lung, -14.2% (active). The growth is -62.9% (active) with A549/ATCC NSCLC; -41.9% (active) and -40.4% (active) in the experiment with 786-0 renal; 7.98% (active) and 0.541% (active) in the experiment on COLO 205 colon.
In the case of `S=C1SCN(Cc2ccccc2)CN1Cc1ccccc1`, the growth is 81.2% (inactive) in the experiment on NCI-H23 lung; 88.8% (inactive) in the experiment on NCI-H226 lung; 100% (inactive) in the experiment with HOP-62 NSCLC; 95.5% (inactive) in the experiment with NCI-H460 lung; 37.3% (inactive) in the experiment with HOP-92 NSCLC; 21.5% (inactive) in the experiment with NCI-H522 lung. Moreover, the growth in the experiment with A549/ATCC NSCLC was 93.7% (inactive); in the experiment with 786-0 renal, 49.8% (inactive); in the experiment on COLO 205 colon it was 78.1% (inactive).
Consider `CCCCCCCCCCCCCCCCOc1ccc(C)cc1`, for which the growth is 98.2% (inactive) with NCI-H23 lung; 107% (inactive) with NCI-H226 lung; 111% (inactive) in the experiment on NCI-H322M lung; 114% (inactive) in the experiment with NCI-H460 lung; 102% (inactive) with A549/ATCC NSCLC; 107% (inactive) in the experiment on 786-0 renal. Moreover, in the experiment with COLO 205 colon, the growth was 111% (inactive).
`COc1ccc(CCN(C)CCCC(C#N)(c2ccc(OC)c(OC)c2)C(C)C)cc1OC` (stereo not drawn): the growth in the experiment with NCI-H23 lung is 86.9% (inactive) and 106% (inactive) and 86.1% (inactive); in the experiment on NCI-H226 lung it was 113% (inactive) and 102% (inactive) and 101% (inactive); in the experiment with NCI-H322M lung, 96.4% (inactive) and 91.3% (inactive); with HOP-92 NSCLC, 81.2% (inactive); in the experiment on NCI-H522 lung, 98.8% (inactive) and 91.6% (inactive); in the experiment with A549/ATCC NSCLC, 87.5% (inactive) and 104% (inactive) and 101% (inactive). The growth with 786-0 renal is 93.7% (inactive) and 88.8% (inactive) and 107% (inactive); in the experiment with COLO 205 colon it was 100% (inactive) and 109% (inactive) and 101% (inactive).

Values taken from PubChem BioAssay (NCI).
